Test results reported in PubChem BioAssay AID1566 (Sanford-Burnham Center for Chemical Genomics, 2009).
The campaign covered roughly 290,000 compounds. About 1,800 (0.62%) were called active. Rule as the data show it: active = inhibition above about 50%; inactive = the rest. Shown is part of a subset that was picked to be rich in actives.

Experiment: inhibition of NOD2-driven NF-kB reporter – cell-based, luminescence, uHTS, HEK293 (AID 1566)
Conditions: HEK293 NOD2/NF-kB luciferase reporter, at 4 µM, active compounds read high

inhibition, active:
CC(C)NC(=O)NC(=O)COC(=O)c1c2c(nc3ccccc13)CCC2 51.1%
Fc1ccc2[nH]c3c(NCc4ccccc4)ncnc3c2c1 62.7%
CCCc1ccc(-c2ccc(/C=C/C(=O)O)cc2)nc1 78.4%
CC1(C)N=C(N)N=C(N)N1c1ccc(Oc2ccc(Cl)cc2)c(Cl)c1 58.7%
COc1ccccc1OCc1nnc(SCC(=O)c2cc(Cl)ccc2OC)o1 57.5%
CC(C)(C)c1ccc(C(=O)Nc2ccc(CC(=O)O)cc2)o1 71.6%
CN(C)C(=O)C(OC(=O)c1ccc2c(c1)CCCC2)c1ccccc1 (stereo unspecified) 90.9%
CCCc1cc(C(=O)Nc2ccc(C(=O)c3ccccc3)cc2)n(C)n1 54.7%
Cc1cc(C2=NNC(=NC3CC3)SC2)c(C)n1-c1ccccc1F 88.9%
CC1Cc2ccccc2N1c1ncnc(N)c1[N+](=O)[O-] (stereo unspecified) 82.8%
Cc1ccc2[nH]c(=O)c3cc(C(=O)N(C)C4CCCCC4)sc3c2c1 56.8%
CSc1ccc(C(=O)C2CCCN(C(=O)CCc3c(C)nn(C)c3C)C2)cc1 (stereo unspecified) 50.1%
COc1ccccc1NC(=O)c1sc2nc(N3CCOCC3)c3c(c2c1N)CCCC3 50%

inhibition, inactive:
CCOC(=O)Cc1nnc2c(Nc3ccc(Cl)cc3)nc3nonc3n12 14.5%
Cc1cc(C)c2c(N)c(C(=O)Nc3nccs3)sc2n1 -123%
CCc1cccc(C)c1NC(=O)c1ccoc1C 4.5%
COc1ccc(-c2nnc3sc(C4CCCCC4)nn23)cc1OC 13.6%
Cc1ccc(C(=O)NNC(=O)CCN2C(=O)C3CCCCC3C2=O)cc1 (stereo unspecified) 11.6%
COc1cccc(Oc2c(C)oc3c(CN4CCCCC4)c(O)ccc3c2=O)c1 18.7%
Cc1nc2sc(C(c3ccc(Cl)cc3)N3CCN(C(=O)c4ccco4)CC3)c(O)n2n1 (stereo unspecified) 1.9%
O=C(Nc1ccccc1)c1c(F)cccc1F -8%
COc1ccccc1C1=NC(c2ccc(F)cc2)N=C1C (stereo unspecified) -33.6%
COCCCN1C(=O)C(O)=C(C(=O)c2ccco2)C1c1cccc(Br)c1 (stereo unspecified) 7.1%
C(=N\Nc1nc2ccccc2[nH]1)/c1ccc2c(c1)OCCO2 -126%
O=C1/C(=C\c2cccc(O)c2O)SC(=S)N1Cc1ccccc1 7.8%
CN(C(=O)c1cnc(N2CCN(c3ncccn3)CC2)c2ccccc12)c1ccc(Cl)cc1 15.1%
COc1cc(C(=O)OCC(C)=O)c([N+](=O)[O-])cc1OC 0.4%
Cc1noc(C)c1COC(=O)COc1cccc2c1OC(C)(C)C2 6.1%
Cc1ccc(S(=O)(=O)Nc2ccccc2-c2ccccc2)cc1 -12.5%
COc1cc(SC)ccc1C(=O)Nc1nc(C)cc(C)n1 10.5%
Cc1nnc(SCC(=O)Nc2cccc([N+](=O)[O-])c2)n1CC1CCCO1 (stereo unspecified) 2.2%
Cc1c(/C(O)=C2/C(=O)C(=O)N(CCN3CCOCC3)C2c2cccnc2)cnn1-c1ccccc1 (stereo unspecified) 8.5%
Cc1ccc(-c2nc(-c3ccccn3)no2)cc1Cl 47.8%
CC(C)Cn1c(=O)c(C(=O)Nc2ccccc2S(N)(=O)=O)c(O)c2ccccc21 22.9%
O=C(CNc1ccccc1)N/N=C/c1ccc([N+](=O)[O-])o1 46.1%
O=C(c1ccc(Cl)cc1)n1c(NCc2ccccc2)n[nH]c1=S -38.1%
CCCCn1c(N)c(N(CC(C)C)C(=O)c2cccc(S(=O)(=O)N3CCCCCC3)c2)c(=O)[nH]c1=O 0.1%
COc1ccc(N2CCN(CC(=O)NCc3ccccc3)CC2)cc1 -7.3%
CCOc1cc(/C=N/NC(=O)c2cc(C3CC3)[nH]n2)ccc1O -2.8%
COc1ccccc1/C=N/NC(=O)c1sc(C)nc1C 6.4%
O=C(NNC(=O)c1ccc[nH]1)Nc1cc(Cl)cc(Cl)c1 2.1%
Cc1nc(SCC(=O)N2CCCCC2)c2c(C)c(C)sc2n1 22.8%
CCCCc1c(C)nc2ccc(Br)cc2c1SCCC#N 18%
O=C(CSc1ccc(Br)cc1)N1CCOCC1 0%
Cc1nc(N2CCN(c3ccccn3)CC2)c2c(C)c(C(=O)N3CCN(c4cccc(Cl)c4)CC3)sc2n1 38.7%
COc1ccc(-n2nc(C(=O)NCC(=O)N3CCN(Cc4ccccc4)CC3)c3ccccc3c2=O)cc1 -1.4%
COc1ccc(-c2[nH]ncc2CN2CCN(c3ccccn3)CC2)c(OC)c1 11.3%
COC(=O)c1sc(S(=O)(=O)N2CCC(C(=O)O)CC2)c(C(=O)OC)c1C -0.8%
Cc1ccc(OCc2cc(C(=O)N3CCN(C)C[C@@H]3c3ccccc3)no2)cc1C -27.5%
CCOc1cc2c3c(c1)C(C)CC(C)(C)N3C(=O)C2=O (stereo unspecified) 10%
CCCn1c(=O)c(Cc2ccccc2)c(O)c2ccccc21 6.4%
Cc1ccc2nc(NC(=O)CSCc3ccccc3)sc2c1 -2.4%
Cc1cc(C=C2C(=O)c3ccccc3C2=O)c(C)n1-c1ccc(Cl)cc1 19.2%
CCOc1ccc(/C=C/C(=O)Nc2ccc3[nH]c(=O)[nH]c3c2)cc1 6.2%
O=S(=O)(Nc1ccc(N2CCOCC2)cc1)c1ccc(F)cc1F -1.9%
CCc1c(C)sc(NC(=O)c2cc(-c3ccc(OC)c(OC)c3)on2)c1C#N 11.3%
Cc1cc(C)nc(N(C#N)Cc2cccc([N+](=O)[O-])c2)n1 15.2%
CC(C(=O)NC1CCCCCC1)n1cc([N+](=O)[O-])cn1 (stereo unspecified) 3.3%
O=C(COc1ccc2c3c(c(=O)oc2c1)CCCC3)N[C@@H](Cc1ccccc1)C(=O)O 9.1%
COc1ccc(C(=O)c2cnc3ccccc3c2-c2ccccc2)cc1 29.3%
CC(C)(C)NC(=O)CSc1nc2scc(-c3ccccc3)c2c(=O)[nH]1 25.9%
Nc1nc(Nc2cccc(Cl)c2)nc(NCCO)c1[N+](=O)[O-] 15.3%
CC(C)CC(N)c1cn([C@@H](CCC(=O)O)C(=O)N2CCNCC2)nn1 (stereo partly specified) -7.7%
CNC(=S)N/N=C/c1c(C)c(C(=O)c2ccc(F)cc2)n2ccccc12 25.2%
O=C(CCC(=O)Nc1ccc(Cl)cc1Cl)N/N=C/c1ccc([N+](=O)[O-])o1 33.1%
Cc1ccc(NC(=O)CSc2ncnc3ccccc23)cc1S(=O)(=O)N1CCCCCC1 40.3%
Cc1ccc(Cn2c(=O)c3ccccc3n3c(SCC(=O)N4CCCCC4C)nnc23)cc1 (stereo unspecified) 8.3%
Cc1ccc(NC(=O)Cc2ccccc2)c(C)c1 -14.9%
O=C(NC1CCCCCC1)C(=S)NC1CCCCC1 -56.5%
CCOCCCNCc1cc(Br)ccc1OCc1ccccc1 19%
O=C(NC1CCCCC1)C1CN(S(=O)(=O)c2ccccc2)CCN1S(=O)(=O)c1ccccc1 (stereo unspecified) 20.9%
COc1ccc(NC(=O)c2cc3ccccc3cc2OC)cc1 -18.7%
COc1ccccc1CNC(=O)C1CC(c2c(Cl)cccc2Cl)=NO1 (stereo unspecified) 8.6%
O=C(Nc1cccc(Cl)c1)c1ccc2c(c1)OCCO2 -169%
Cc1ccc(C)c(N2CCN(CC(=O)Nc3ccc([N+](=O)[O-])cc3C(=O)Nc3ccccc3F)CC2)c1 -26.6%
Cc1ccc(NC(=O)C2SC(=Nc3ccccc3)C(C(=O)Nc3ccc(Cl)cc3)=C2N)cc1 (stereo unspecified) -14.9%
Cc1ccc(OCC(=O)O/N=C(\N)c2ccncc2)cc1C -6.1%
Cc1nn(C(=O)CCCn2cc([N+](=O)[O-])cn2)c(C)c1Cl 16.7%
O=S(=O)(Nc1cc(Sc2cccc3cccnc23)c(O)c2ccccc12)c1ccc(F)cc1 -2.1%
Cc1cc(-c2ccc([N+](=O)[O-])cc2)nc2ccccc12 -13.5%
Cc1csc2c(=O)sc(NC(=O)c3cccs3)nc12 25.6%
Cc1onc(-c2ccccc2Cl)c1C(=O)N1CCCCC1C(=O)O (stereo unspecified) 8%
C[C@]12CCC3C(CC[C@H]4CC(O)CC[C@]34C)C1CC/C2=N/O (stereo partly specified) 26.5%
COc1cccc(/C=N/NC(=O)c2nnn(-c3nonc3N)c2C(C)C)c1 26.6%
Cc1cc(=O)n2nc(N3CCC(C(=O)N4CCN(c5ccccc5)CC4)CC3)sc2n1 -8.2%
Cc1cccc(Oc2ccc(NC(=O)c3ccccc3C(=O)O)cc2)c1C 8.6%
Cc1ncc(CO)c(/C=N/N=C/c2ccccc2O)c1O -28%
Cc1ccc(C(=O)CSc2nnc3ccccn23)c(C)c1 -52.8%
COc1ccc(CCNC(=O)Nc2cccc([N+](=O)[O-])c2)cc1OC 4.7%
Cc1ccc(N2CC(C(=O)N3CCN(C(=O)c4ccco4)CC3)CC2=O)cc1 (stereo unspecified) 3.8%
O=C(N/N=C/c1ccc([N+](=O)[O-])o1)c1cc2c(ccc3ccccc32)o1 12.1%
Cc1cc(C2=NNC(=NC3CCCCC3)SC2)c(C)n1-c1c(C)n(C)n(-c2ccccc2)c1=O 2%
COc1ccc(OC)c(NC(=O)CCCC(=O)NC2CCCCC2)c1 10.6%
Cc1oc(-c2ccccc2)nc1CSc1nc2c(c(=O)[nH]1)CCC2 30.8%
O=C(CN1C(=O)c2ccccc2S1(=O)=O)c1ccc(O)c(O)c1 42.4%
CCn1c(=O)c(C(=O)Nc2ccccc2S(N)(=O)=O)c(O)c2ccccc21 -12.7%
